# Measured values as given in the supplement of paper PMC10037445.
# Over roughly 2,900 compounds, “NF-kB SEAP reporter activity, fold change vs agonist alone” has its median near 0.99; the highest 2% begin near 2.6. This excerpt belongs to a sample that is enriched for the highest values.
# Experiments:
# RAW-Dual [1] = assay: NF-kB SEAP reporter activity, fold change vs agonist alone; cytotoxicity flag (confluency mask): not cytotoxic; higher = enhanced NF-kB activity
# In short: (§1)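 RAW-Dual macrophages were seeded in DMEM at 50,000 cells/well in 384-well plates, given 50 nL of library stock by pin tool, and given a PRR agonist 1 h later. Plates were held at 37 °C, 5% CO2 for 20 hours, after which supernatant was read for IRF by QuantiLuc luminescence and for NF-κB by QuantiBlue absorbance at 620 nm. Reporter activity is expressed as fold change over wells that received agonist alone. A well was called cytotoxic when IncuCyte confluency fell below 70% of agonist controls in both mask sets.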
# RAW-Dual [2] = assay: NF-kB SEAP reporter activity, fold change vs agonist alone; cytotoxicity flag (confluency mask): cytotoxic (confluency <70% of control); higher = enhanced NF-kB activity
# In short: as §1
# RAW-Dual [3] = assay: NF-kB SEAP reporter activity, fold change vs agonist alone; higher = enhanced NF-kB activity; conditions: library stock concentration (final ~1000-fold dilution): 10 mM
# In short: as §1
# [4] = agonist: ODN 1826 (TLR9) 0.5 ug/mL
# [5] = agonist: Pam2CSK4 (TLR2/6) 0.1 ug/mL
# [6] = agonist: Pam3CSK4 (TLR2/1) 0.1 ug/mL
# [7] = cytotoxicity flag (confluency mask): cytotoxic (confluency <70% of control), agonist: Imiquimod (TLR7) […]
# [8] = cytotoxicity flag (confluency mask): cytotoxic (confluency <70% of control), agonist: MPLA (TLR4) […]
# [9] = cytotoxicity flag (confluency mask): not cytotoxic, agonist: Imiquimod (TLR7) […]
# [10] = cytotoxicity flag (confluency mask): not cytotoxic, agonist: MPLA (TLR4) […]
structure (smiles),measurement,setting,value
CCC1(O)C(=O)OCc2c1cc1n(c2=O)Cc2cc3cc(O)ccc3nc2-1 (configuration not stated) (library stock concentration (final ~1000-fold dilution): 10 mM),NF-kB SEAP reporter activity,RAW-Dual [1]; agonist: LPS (TLR4) 0.1 ug/mL,1.08
same,NF-kB SEAP reporter activity,RAW-Dual [1]; [4],0.937
same,NF-kB SEAP reporter activity,RAW-Dual [1]; [5],1.07
same,NF-kB SEAP reporter activity,RAW-Dual [1]; [6],1.14
same,NF-kB SEAP reporter activity,RAW-Dual [2]; agonist: LPS (TLR4) 0.1 ug/mL,1.9
same,NF-kB SEAP reporter activity,RAW-Dual [2]; [4],2.17
same,NF-kB SEAP reporter activity,RAW-Dual [2]; [5],1.03
same,NF-kB SEAP reporter activity,RAW-Dual [2]; [6],1.5
CCC1(O)C(=O)OCc2c1cc1n(c2=O)Cc2cc3cc(O)ccc3nc2-1 (configuration not stated),NF-kB SEAP reporter activity,RAW-Dual [3]; [7],2.34
same,NF-kB SEAP reporter activity,RAW-Dual [3]; [8],2
same,NF-kB SEAP reporter activity,RAW-Dual [3]; [9],0.896
same,NF-kB SEAP reporter activity,RAW-Dual [3]; [10],0.856
CCC1(O)C(=O)OCc2c1cc1n(c2=O)Cc2cc3c(CN(C)C)c(O)ccc3nc2-1.Cl (configuration not stated) (library stock concentration (final ~1000-fold dilution): 10 mM),NF-kB SEAP reporter activity,RAW-Dual [2]; agonist: LPS (TLR4) 0.1 ug/mL,2.73
same,NF-kB SEAP reporter activity,RAW-Dual [2]; [4],2.71
same,NF-kB SEAP reporter activity,RAW-Dual [2]; [5],0.868
same,NF-kB SEAP reporter activity,RAW-Dual [2]; [6],1.35
CCC1(O)C(=O)OCc2c1cc1n(c2=O)Cc2cc3c(CN(C)C)c(O)ccc3nc2-1 (configuration not stated),NF-kB SEAP reporter activity,RAW-Dual [3]; [9],1.46
same,NF-kB SEAP reporter activity,RAW-Dual [3]; [10],1.93
CCC1(O)C(=O)OCc2c1cc1n(c2=O)Cc2cc3c(CN(C)C)c(O)ccc3nc2-1 (configuration not stated) (library stock concentration (final ~1000-fold dilution): 10 mM),NF-kB SEAP reporter activity,RAW-Dual [1]; agonist: LPS (TLR4) 0.1 ug/mL,2.01
same,NF-kB SEAP reporter activity,RAW-Dual [1]; [4],1.59
same,NF-kB SEAP reporter activity,RAW-Dual [1]; [5],0.849
same,NF-kB SEAP reporter activity,RAW-Dual [1]; [6],1.27
CCC1(O)C(=O)OCc2c1cc1n(c2=O)Cc2cc3c(CN(C)C)c(O)ccc3nc2-1.Cl (configuration not stated),NF-kB SEAP reporter activity,RAW-Dual [3]; [7],2.3
same,NF-kB SEAP reporter activity,RAW-Dual [3]; [8],2.16
Cc1nnc(C(C)C)n1C1CC2CCC(C1)N2CCC(NC(=O)C1CCC(F)(F)CC1)c1ccccc1 (configuration not stated),NF-kB SEAP reporter activity,RAW-Dual [3]; [9],0.968
same,NF-kB SEAP reporter activity,RAW-Dual [3]; [10],1
Cc1nnc(C(C)C)n1C1CC2CCC(C1)N2CCC(NC(=O)C1CCC(F)(F)CC1)c1ccccc1 (configuration not stated) (library stock concentration (final ~1000-fold dilution): 10 mM),NF-kB SEAP reporter activity,RAW-Dual [1]; agonist: LPS (TLR4) 0.1 ug/mL,0.973
same,NF-kB SEAP reporter activity,RAW-Dual [1]; [4],1.04
same,NF-kB SEAP reporter activity,RAW-Dual [1]; [5],1.06
same,NF-kB SEAP reporter activity,RAW-Dual [1]; [6],1.11
O=C(/C=C/c1ccccc1)NC(NC(=S)Nc1ccc(Cl)cc1)C(Cl)(Cl)Cl (configuration not stated),NF-kB SEAP reporter activity,RAW-Dual [3]; [7],1.03
same,NF-kB SEAP reporter activity,RAW-Dual [3]; [8],2.18
O=C(NC(NC(=S)Nc1ccc(F)c([N+](=O)[O-])c1)C(Cl)(Cl)Cl)C(c1ccccc1)c1ccccc1 (configuration not stated),NF-kB SEAP reporter activity,RAW-Dual [3]; [7],0.707
same,NF-kB SEAP reporter activity,RAW-Dual [3]; [8],0.521
O=C(/C=C/c1ccccc1)NC(NC(=S)Nc1cccc2cccnc12)C(Cl)(Cl)Cl (configuration not stated) (library stock concentration (final ~1000-fold dilution): 10 mM),NF-kB SEAP reporter activity,RAW-Dual [1]; agonist: LPS (TLR4) 0.1 ug/mL,0.779
same,NF-kB SEAP reporter activity,RAW-Dual [1]; [4],0.429
same,NF-kB SEAP reporter activity,RAW-Dual [1]; [5],0.288
same,NF-kB SEAP reporter activity,RAW-Dual [1]; [6],0.388
O=C(/C=C/c1ccccc1)NC(NC(=S)Nc1cccc2cccnc12)C(Cl)(Cl)Cl (configuration not stated),NF-kB SEAP reporter activity,RAW-Dual [3]; [9],0.628
same,NF-kB SEAP reporter activity,RAW-Dual [3]; [10],0.833
O=C(/C=C/c1ccccc1)NC(NC(=S)Nc1ccc(Cl)cc1)C(Cl)(Cl)Cl (configuration not stated) (library stock concentration (final ~1000-fold dilution): 10 mM),NF-kB SEAP reporter activity,RAW-Dual [2]; agonist: LPS (TLR4) 0.1 ug/mL,2.64
same,NF-kB SEAP reporter activity,RAW-Dual [2]; [4],1.22
same,NF-kB SEAP reporter activity,RAW-Dual [2]; [5],0.494
same,NF-kB SEAP reporter activity,RAW-Dual [2]; [6],0.809
O=C(NC(NC(=S)Nc1ccc(F)c([N+](=O)[O-])c1)C(Cl)(Cl)Cl)C(c1ccccc1)c1ccccc1 (configuration not stated) (library stock concentration (final ~1000-fold dilution): 10 mM),NF-kB SEAP reporter activity,RAW-Dual [2]; agonist: LPS (TLR4) 0.1 ug/mL,0.182
same,NF-kB SEAP reporter activity,RAW-Dual [2]; [4],0.493
same,NF-kB SEAP reporter activity,RAW-Dual [2]; [5],0.146
same,NF-kB SEAP reporter activity,RAW-Dual [2]; [6],0.135
Cc1cc2c(C(=O)NCC(C)c3ccccc3)c(O)c(O)cc2c(O)c1-c1c(C)cc2c(C(=O)NCC(C)c3ccccc3)c(O)c(O)cc2c1O (configuration not stated) (library stock concentration (final ~1000-fold dilution): 10 mM),NF-kB SEAP reporter activity,RAW-Dual [1]; agonist: LPS (TLR4) 0.1 ug/mL,4.28
same,NF-kB SEAP reporter activity,RAW-Dual [1]; [4],2.93
same,NF-kB SEAP reporter activity,RAW-Dual [1]; [5],0.803
same,NF-kB SEAP reporter activity,RAW-Dual [1]; [6],1.62
Cc1cc2c(C(=O)NCC(C)c3ccccc3)c(O)c(O)cc2c(O)c1-c1c(C)cc2c(C(=O)NCC(C)c3ccccc3)c(O)c(O)cc2c1O (configuration not stated),NF-kB SEAP reporter activity,RAW-Dual [3]; [9],1.84
same,NF-kB SEAP reporter activity,RAW-Dual [3]; [10],2.27
N=C(N)Nc1nc(CSCCC(=N)NS(N)(=O)=O)cs1 (library stock concentration (final ~1000-fold dilution): 10 mM),NF-kB SEAP reporter activity,RAW-Dual [1]; agonist: LPS (TLR4) 0.1 ug/mL,1.03
same,NF-kB SEAP reporter activity,RAW-Dual [1]; [4],1.06
same,NF-kB SEAP reporter activity,RAW-Dual [1]; [5],1.25
same,NF-kB SEAP reporter activity,RAW-Dual [1]; [6],1.09
N=C(N)Nc1nc(CSCCC(=N)NS(N)(=O)=O)cs1,NF-kB SEAP reporter activity,RAW-Dual [3]; [9],0.918
same,NF-kB SEAP reporter activity,RAW-Dual [3]; [10],1
CN1CCCC1CCOC(C)(c1ccccc1)c1ccc(Cl)cc1.O=C(O)/C=C/C(=O)O (configuration not stated) (library stock concentration (final ~1000-fold dilution): 10 mM),NF-kB SEAP reporter activity,RAW-Dual [1]; agonist: LPS (TLR4) 0.1 ug/mL,1.32
same,NF-kB SEAP reporter activity,RAW-Dual [1]; [4],0.754
same,NF-kB SEAP reporter activity,RAW-Dual [1]; [5],0.873
same,NF-kB SEAP reporter activity,RAW-Dual [1]; [6],0.64
CN1CCCC1CCOC(C)(c1ccccc1)c1ccc(Cl)cc1.O=C(O)/C=C/C(=O)O (configuration not stated),NF-kB SEAP reporter activity,RAW-Dual [3]; [9],1.7
same,NF-kB SEAP reporter activity,RAW-Dual [3]; [10],0.942
O=C(O)CCCN1CCC(OC(c2ccc(Cl)cc2)c2ccccn2)CC1.O=S(=O)(O)c1ccccc1 (configuration not stated),NF-kB SEAP reporter activity,RAW-Dual [3]; [9],1.08
same,NF-kB SEAP reporter activity,RAW-Dual [3]; [10],1.03
O=C(O)CCCN1CCC(OC(c2ccc(Cl)cc2)c2ccccn2)CC1.O=S(=O)(O)c1ccccc1 (configuration not stated) (library stock concentration (final ~1000-fold dilution): 10 mM),NF-kB SEAP reporter activity,RAW-Dual [1]; agonist: LPS (TLR4) 0.1 ug/mL,1.04
same,NF-kB SEAP reporter activity,RAW-Dual [1]; [4],1.06
same,NF-kB SEAP reporter activity,RAW-Dual [1]; [5],1.01
same,NF-kB SEAP reporter activity,RAW-Dual [1]; [6],1.17
N#CC1CC2CC2N1C(=O)C(N)C12CC3CC(CC(O)(C3)C1)C2.O (configuration not stated) (library stock concentration (final ~1000-fold dilution): 10 mM),NF-kB SEAP reporter activity,RAW-Dual [1]; agonist: LPS (TLR4) 0.1 ug/mL,1.27
same,NF-kB SEAP reporter activity,RAW-Dual [1]; [4],1.44
same,NF-kB SEAP reporter activity,RAW-Dual [1]; [5],1.71
same,NF-kB SEAP reporter activity,RAW-Dual [1]; [6],1.75
N#CC1CC2CC2N1C(=O)C(N)C12CC3CC(CC(O)(C3)C1)C2.O (configuration not stated),NF-kB SEAP reporter activity,RAW-Dual [3]; [10],1.19
